{"source": "the supplement of paper PMC7156485", "conditions_in_all_cases": "concentration: 10 µM; 24 h", "key": {"[1]": {"system": "HCC1569", "assay": "cell number relative to DMSO (% of DMSO); higher = more cells (less growth inhibition / toxicity)", "in_short": "(§1)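 In 384-well plates holding 800 HCC1569 or TDF cells per well in RPMI with 10% FBS, compounds were tested at 10 µM for 24 h at 37 °C in triplicate. Fixation used 3.7% formaldehyde. Staining used a rabbit anti-H1.0 antibody with an AlexaFluor 647 secondary, plus DAPI. Each value, H1.0 nuclear intensity or cell number, is a median of replicates shown as percent of the plate control, and HCC1569 values were smoothed for positional effects.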"}, "[2]": {"system": "TDF", "assay": "cell number relative to DMSO (% of DMSO); higher = more cells (less growth inhibition / toxicity)", "in_short": "as §1"}, "[3]": {"system": "TDF", "assay": "H1.0 immunofluorescence intensity relative to DMSO (% of DMSO); higher = stronger H1.0 induction, active = 120 or more", "in_short": "as §1"}, "[4]": {"system": "HCC1569", "assay": "H1.0 immunofluorescence intensity relative to DMSO (% of DMSO); higher = stronger H1.0 induction, active = 140 or more", "in_short": "as §1"}}, "note": "Where “and” joins values, the source holds several entries; their conditions need not be identical. Equal entries are not always repeated. ± gives the standard deviation of the averaged measurements.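 For H1.0 immunofluorescence intensity relative to DMSO in this document: TDF is a line of transformed human dermal fibroblasts of mesenchymal origin.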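 For cell number relative to DMSO in this document: TDF denotes transformed human dermal fibroblasts of mesenchymal origin.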", "data": [{"smiles": "CCCCCCCCCCCCCCSCC(=O)O", "note": "[Tetradecylthioacetic acid]", "values": [{"measurement": "cell number", "setting": "[1]", "result": 104}, {"measurement": "cell number", "setting": "[2]", "result": 107}, {"measurement": "H1.0 immunofluorescence intensity", "setting": "[3]", "result": "85.8 (inactive)"}, {"measurement": "H1.0 immunofluorescence intensity", "setting": "[4]", "result": "102 (inactive)"}]}, {"smiles": "CC[N+](CC)(CC)CCOc1ccc(C=Cc2ccccc2)cc1.[I-]", "values": [{"measurement": "cell number", "setting": "[1]", "result": 99.7}, {"measurement": "cell number", "setting": "[2]", "result": 72.2}, {"measurement": "H1.0 immunofluorescence intensity", "setting": "[3]", "result": "104 (inactive)"}, {"measurement": "H1.0 immunofluorescence intensity", "setting": "[4]", "result": "111 (inactive)"}]}, {"smiles": "CN1CCN2c3ccccc3Cc3ccccc3C2C1.Cl", "note": "(stereo unspecified) [Mianserin.HCl]", "values": [{"measurement": "cell number", "setting": "[1]", "result": 107}, {"measurement": "cell number", "setting": "[2]", "result": 112}, {"measurement": "H1.0 immunofluorescence intensity", "setting": "[3]", "result": "101 (inactive)"}, {"measurement": "H1.0 immunofluorescence intensity", "setting": "[4]", "result": "96.2 (inactive)"}]}, {"smiles": "COc1ccc(C2Sc3ccccc3N(CCN(C)C)C(=O)C2OC(C)=O)cc1", "note": "(stereo unspecified) [Diltiazem]", "values": [{"measurement": "cell number", "setting": "[1]", "result": 104}, {"measurement": "cell number", "setting": "[2]", "result": 107}, {"measurement": "H1.0 immunofluorescence intensity", "setting": "[3]", "result": "92 (inactive)"}, {"measurement": "H1.0 immunofluorescence intensity", "setting": "[4]", "result": "101 (inactive)"}]}, {"smiles": "COc1cc(C(O)CO)ccc1OS(=O)(=O)[O-].[K+]", "note": "(stereo unspecified) [MHPG sulfate potassium]", "values": [{"measurement": "cell number", "setting": "[1]", "result": 102}, {"measurement": "cell number", "setting": "[2]", "result": 105}, {"measurement": "H1.0 immunofluorescence intensity", "setting": "[3]", "result": "89.9 (inactive)"}, {"measurement": "H1.0 immunofluorescence intensity", "setting": "[4]", "result": "121 (inactive)"}]}, {"smiles": "CS(=O)(=O)Nc1ccc([N+](=O)[O-])cc1Oc1ccccc1", "note": "[Nimesulide]", "values": [{"measurement": "cell number", "setting": "[1]", "result": "104 ± 4.5"}, {"measurement": "cell number", "setting": "[2]", "result": "107 ± 2.2"}, {"measurement": "H1.0 immunofluorescence intensity", "setting": "[3]", "result": "94.4 (inactive)"}, {"measurement": "H1.0 immunofluorescence intensity", "setting": "[4]", "result": "96.5 (inactive)"}]}, {"smiles": "Cl.OCC1NCC(O)C(O)C1O", "note": "(stereo unspecified) [1-Deoxynojirimycin hydrochloride]", "values": [{"measurement": "cell number", "setting": "[1]", "result": 97.8}, {"measurement": "cell number", "setting": "[2]", "result": 106}, {"measurement": "H1.0 immunofluorescence intensity", "setting": "[3]", "result": "85.2 (inactive)"}, {"measurement": "H1.0 immunofluorescence intensity", "setting": "[4]", "result": "91.8 (inactive)"}]}, {"smiles": "Cc1ncc([N+](=O)[O-])n1CCO", "note": "[Metronidazole]", "values": [{"measurement": "cell number", "setting": "[1]", "result": 102}, {"measurement": "cell number", "setting": "[2]", "result": 104}, {"measurement": "H1.0 immunofluorescence intensity", "setting": "[3]", "result": "99.3 (inactive)"}, {"measurement": "H1.0 immunofluorescence intensity", "setting": "[4]", "result": "99.3 (inactive)"}]}, {"smiles": "O=C(C=Cc1ccc(O)c(O)c1)OCCc1ccccc1", "note": "[Caffeic acid phenethyl ester]", "values": [{"measurement": "cell number", "setting": "[1]", "result": 69.1}, {"measurement": "cell number", "setting": "[2]", "result": 81}, {"measurement": "H1.0 immunofluorescence intensity", "setting": "[3]", "result": "94.7 (inactive)"}, {"measurement": "H1.0 immunofluorescence intensity", "setting": "[4]", "result": "108 (inactive)"}]}, {"smiles": "CCSC(N)=Nc1ccc(C(F)(F)F)cc1.Cl", "note": "[TFPI hydrochloride]", "values": [{"measurement": "cell number", "setting": "[1]", "result": 79.3}, {"measurement": "cell number", "setting": "[2]", "result": 90.8}, {"measurement": "H1.0 immunofluorescence intensity", "setting": "[3]", "result": "99.6 (inactive)"}, {"measurement": "H1.0 immunofluorescence intensity", "setting": "[4]", "result": "132 (inactive)"}]}, {"smiles": "Br.Br.N=C(N)SCCc1ccc(CCSC(=N)N)cc1", "note": "[1,4-PBIT dihydrobromide]", "values": [{"measurement": "cell number", "setting": "[1]", "result": 96.8}, {"measurement": "cell number", "setting": "[2]", "result": 101}, {"measurement": "H1.0 immunofluorescence intensity", "setting": "[3]", "result": "92 (inactive)"}, {"measurement": "H1.0 immunofluorescence intensity", "setting": "[4]", "result": "105 (inactive)"}]}, {"smiles": "N=c1nc(N2CCCCC2)cc(N)n1O", "note": "[Minoxidil]", "values": [{"measurement": "cell number", "setting": "[1]", "result": "99.9 ± 3.1"}, {"measurement": "cell number", "setting": "[2]", "result": "105 ± 3.1"}, {"measurement": "H1.0 immunofluorescence intensity", "setting": "[3]", "result": "92 (inactive)"}, {"measurement": "H1.0 immunofluorescence intensity", "setting": "[4]", "result": "103 (inactive)"}]}, {"smiles": "CCN(CC)Cc1ccc(C(=O)N(CCc2ccccc2OC)[C@@H]2CCNC2)cc1.Cl.Cl", "values": [{"measurement": "cell number", "setting": "[1]", "result": 98.5}, {"measurement": "cell number", "setting": "[2]", "result": 95.9}, {"measurement": "H1.0 immunofluorescence intensity", "setting": "[3]", "result": "100 (inactive)"}, {"measurement": "H1.0 immunofluorescence intensity", "setting": "[4]", "result": "115 (inactive)"}]}, {"smiles": "COc1c2occc2cc2ccc(=O)oc12", "note": "[Xanthotoxin]", "values": [{"measurement": "cell number", "setting": "[1]", "result": 101}, {"measurement": "cell number", "setting": "[2]", "result": 104}, {"measurement": "H1.0 immunofluorescence intensity", "setting": "[3]", "result": "106 (inactive)"}, {"measurement": "H1.0 immunofluorescence intensity", "setting": "[4]", "result": "103 (inactive)"}]}, {"smiles": "Cl.O=C(CNC(=O)c1cccc(C(F)(F)F)c1)N[C@@H]1CCN(Cc2ccc(Cl)cc2)C1", "values": [{"measurement": "cell number", "setting": "[1]", "result": 89.9}, {"measurement": "cell number", "setting": "[2]", "result": 96.8}, {"measurement": "H1.0 immunofluorescence intensity", "setting": "[3]", "result": "89.1 (inactive)"}, {"measurement": "H1.0 immunofluorescence intensity", "setting": "[4]", "result": "134 (inactive)"}]}, {"smiles": "O=C(O)c1cn(C2CC2)c2cc(N3C[C@@H]4C[C@H]3CN4)c(F)cc2c1=O", "values": [{"measurement": "cell number", "setting": "[1]", "result": 99.1}, {"measurement": "cell number", "setting": "[2]", "result": 109}, {"measurement": "H1.0 immunofluorescence intensity", "setting": "[3]", "result": "91.9 (inactive)"}, {"measurement": "H1.0 immunofluorescence intensity", "setting": "[4]", "result": "102 (inactive)"}]}, {"smiles": "COc1ccccc1N1CCN(CCN(C(=O)c2ccc(I)cc2)c2ccccn2)CC1.Cl", "note": "[p-MPPI hydrochloride]", "values": [{"measurement": "cell number", "setting": "[1]", "result": 97.4}, {"measurement": "cell number", "setting": "[2]", "result": 96.3}, {"measurement": "H1.0 immunofluorescence intensity", "setting": "[3]", "result": "96.6 (inactive)"}, {"measurement": "H1.0 immunofluorescence intensity", "setting": "[4]", "result": "93.4 (inactive)"}]}, {"smiles": "O=c1c(-c2ccc(O)cc2)coc2cc(O)cc(O)c12", "note": "[Genistein]", "values": [{"measurement": "cell number", "setting": "[1]", "result": "97.9 ± 4.4"}, {"measurement": "cell number", "setting": "[2]", "result": "99 ± 4.5"}, {"measurement": "H1.0 immunofluorescence intensity", "setting": "[3]", "result": "92.8 (inactive)"}, {"measurement": "H1.0 immunofluorescence intensity", "setting": "[4]", "result": "97.6 (inactive)"}]}, {"smiles": "CCCCCC(O)C=CC=CC=CC(O)CC=CCCCC(=O)O", "note": "(stereo unspecified)", "values": [{"measurement": "cell number", "setting": "[1]", "result": 101}, {"measurement": "cell number", "setting": "[2]", "result": 100}, {"measurement": "H1.0 immunofluorescence intensity", "setting": "[3]", "result": "94.8 (inactive)"}, {"measurement": "H1.0 immunofluorescence intensity", "setting": "[4]", "result": "107 (inactive)"}]}, {"smiles": "O=C(O)c1ccc(-c2c[nH]c3ncc(-c4ccccc4)cc23)cc1C1CCCC1", "values": [{"measurement": "cell number", "setting": "[1]", "result": "71.1 and 70.9"}, {"measurement": "cell number", "setting": "[2]", "result": "69.4 and 71.3"}, {"measurement": "H1.0 immunofluorescence intensity", "setting": "[3]", "result": "95.6 (inactive) and 106 (inactive)"}, {"measurement": "H1.0 immunofluorescence intensity", "setting": "[4]", "result": "152 (active) and 146 (active)"}]}, {"smiles": "NC(N)=Nc1nc(CSCCC(N)=NS(N)(=O)=O)cs1", "values": [{"measurement": "cell number", "setting": "[1]", "result": 103}, {"measurement": "cell number", "setting": "[2]", "result": 110}, {"measurement": "H1.0 immunofluorescence intensity", "setting": "[3]", "result": "91.1 (inactive)"}, {"measurement": "H1.0 immunofluorescence intensity", "setting": "[4]", "result": "108 (inactive)"}]}, {"smiles": "CC(=O)Nc1nc(C)c(S(=O)(=O)Nc2ccc(C(O)(C(F)(F)F)C(F)(F)F)cc2)s1", "values": [{"measurement": "cell number", "setting": "[1]", "result": 97.5}, {"measurement": "cell number", "setting": "[2]", "result": 109}, {"measurement": "H1.0 immunofluorescence intensity", "setting": "[3]", "result": "85.1 (inactive)"}, {"measurement": "H1.0 immunofluorescence intensity", "setting": "[4]", "result": "111 (inactive)"}]}, {"smiles": "Cc1cn(-c2cc(NC(=O)c3ccc(C)c(Nc4nccc(-c5cccnc5)n4)c3)cc(C(F)(F)F)c2)cn1", "note": "[Nilotinib]", "values": [{"measurement": "cell number", "setting": "[1]", "result": 100}, {"measurement": "cell number", "setting": "[2]", "result": 73.5}, {"measurement": "H1.0 immunofluorescence intensity", "setting": "[3]", "result": "101 (inactive)"}, {"measurement": "H1.0 immunofluorescence intensity", "setting": "[4]", "result": "94.2 (inactive)"}]}, {"smiles": "CON(C)C(=O)[C@H](O)[C@H](Cc1ccccc1)NC(=O)c1cc2cc(Cl)ccc2[nH]1", "values": [{"measurement": "cell number", "setting": "[1]", "result": 103}, {"measurement": "cell number", "setting": "[2]", "result": 110}, {"measurement": "H1.0 immunofluorescence intensity", "setting": "[3]", "result": "88.1 (inactive)"}, {"measurement": "H1.0 immunofluorescence intensity", "setting": "[4]", "result": "103 (inactive)"}]}]}
